Source: PubChem BioAssay (NCI)
Compounds without any hit were thinned out: in the full panel of roughly 83,000, 20% have a hit.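 Assay: single dose, 48 h. Readout: percent growth (0 = no net growth; negative = cell death). Active: <10.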 The source made the active and inactive calls.

Test system: SK-MEL-2 melanoma
Assay: NCI-60 one-dose screen, 48 h (100 = growth as untreated, 0 = no growth, -100 = all killed)
Conditions: 10 µM unless noted

Compound | growth
CN(C)c1ccc(C2Nc3ccccc3-n3cccc32)cc1 (stereo not drawn) | 118% (inactive)
Nc1nc2c(c3ncccc13)C(c1cccc(Br)c1)Cc1ncccc1-2 (stereo not drawn) | 3.12% (active)
O=[N+]([O-])c1cccc(-c2nc3sccn3c2-c2ccnc(NCCCNS(=O)(=O)c3ccc(F)cc3)n2)c1 | -15.9% (active)
COc1ccc(-n2c(C)nc3c(c(C)nn3-c3ccccc3)c2=O)cc1 | 36.4% (inactive)
COc1ccc(-n2cc(-c3ccccc3)c3c(SCC(=O)N/N=C/c4ccc([N+](=O)[O-])cc4)ncnc32)cc1 | 98.1% (inactive)
Nc1c(C(=O)Nc2ccccc2)sc2nc3c(cc12)CN(CCc1ccccc1)CC3 | 105% (inactive)
CCOC(=O)c1c2ncccc2n2c(=O)n(-c3ccc(Cl)cc3)nnc12 | 108% (inactive)
CCN(CC)CCCC(C)Nc1ccnc2c(OC)cccc12 (stereo not drawn) | 127% (inactive)
OC(c1cccc(C(F)(F)F)c1)c1cnccc1NC1CCCCCC1 (stereo not drawn) | 43% (inactive)
NC(=S)N/N=C/c1cc(-c2cccc(N)c2)ccn1 | 45.5% (inactive)
COc1ccc(CCN2CCCn3c2nc2ccccc2c3=O)cc1 | 51.1% (inactive)
O=C(/C=C\c1cccc([N+](=O)[O-])c1)c1ccccc1 | 100% (inactive)
CCOC(=O)C(Cc1cc(I)c(O)c(I)c1)NC(=O)c1ccccc1 (stereo not drawn) | 97.6% (inactive)
COc1cc(C#N)cc(OC)c1OCCN(CCOc1c(OC)cc(C#N)cc1OC)S(=O)(=O)c1ccc(C)cc1 | 75% (inactive)
CN1CCN(Cc2ccc(NC(=O)c3cncc(C#Cc4cncc5nccnc45)c3)cc2C(F)(F)F)CC1 | -13.2% (active)
Nc1nc(-c2ccc(F)cc2)cc(-c2cnn(-c3ccccc3)n2)n1 | 96% (inactive)
CC(=O)C1=C(O)C=C2Oc3c(C(=O)/C=C/c4ccccc4)c(O)c(C)c(O)c3[C@]2(C)C1=O | -3.97% (active)
COc1ccc(C/C(C)=C(\c2ccc(OCCN3CCCCCC3)cc2)c2ccc(OC(=O)C3CCCCC3)cc2)cc1 | 82.1% (inactive)
O=[N+]([O-])c1cccc(-c2nc3sccn3c2-c2ccnc(NCCCNS(=O)(=O)c3ccc(Br)cc3)n2)c1 | 47% (inactive)
CCOC(=O)/C=C/C(=O)[C@H](CC(C)C)NC(=O)[C@H](Cc1ccccc1)NC(=O)OCc1ccccc1 | 99.8% (inactive)

Compound | growth
Cc1cc2cc3cc(C)c(N(C)C)cc3nc2cc1N(C)C | -31.8% (active)
C=C1CCC2C3(C)COC(C)(C)OC3CCC2(C)C1C/C=C1/C(=O)OCC1OC(C)=O (stereo not drawn) | 49.2% (inactive)
C=C1CC2(OC1=O)C(=O)N(CCCCCCCCCCCCN1C(=O)C3(CC(=C)C(=O)O3)c3ccccc31)c1ccccc12 (stereo not drawn) | 73.3% (inactive)
O=C1c2cccnc2C(=O)c2c1c(C(=O)OCCN1CCCCC1)c1ccccn21 | -45.4% (active)
COc1ccccc1N1CCN(CCn2c(=O)c3c(c4ccccc4n3C)n(C)c2=O)CC1 | 60.2% (inactive)
C/C(=C(/c1ccc(O)cc1)c1ccc(OCCN(C)C)cc1)c1ccccc1 | 92.3% (inactive)
CCOC(=O)c1c2c(n3ccc(NC(=O)CCN4CCOCC4)cc13)C(=O)c1ncccc1C2=O | 30.9% (inactive)
Cc1cc(=O)oc2cc(Oc3nc(-c4cccs4)cn4c(-c5cccs5)cnc34)ccc12 | 69% (inactive)
CC(C)[C@@H]1CC[C@]2(C(=O)NCCCCN=C(N)N)CC[C@]3(C)[C@H](CC[C@@H]4[C@@]5(C)CCC(=O)C(C)(C)[C@@H]5CC[C@]43C)[C@@H]12 | 83.3% (inactive)
Oc1cc(O)c2c(=S)cc(-c3ccc(Cl)cc3)oc2c1 | 4.4% (active)
COc1ccc(-c2cn3c(-c4ccc(OC)cc4)cnc3c(Oc3ccc4c(C)cc(=O)oc4c3)n2)cc1 | 49.4% (inactive)
CN1CCN(Cc2ccc(NC(=O)c3[nH]ncc3Nc3ccnc4ccsc34)cc2)CC1 | 64.9% (inactive)
Nc1nc2ccc(-c3nc4ccc5[nH]ncc5c4c4c3CCC4)cc2s1 | 21.5% (inactive)
Oc1ccc2c(=S)cc(-c3ccc(Br)cc3)oc2c1O | 63.8% (inactive)
Clc1cccc(Nc2nc(Nc3cnc4ccccc4c3)c3[nH]cnc3n2)c1 | 81.1% (inactive)
COc1ccc(-c2cc(NC(=O)Nc3ccc(O)cc3)no2)cc1 | 102% (inactive)
CC(=O)CC(C)(C)c1ccc(Cl)cc1 | 108% (inactive)
O=C1C2CC=CCC2C(=O)N1CNc1ccc(Cl)cc1 (stereo not drawn) | 94.2% (inactive)
CN1CCN(Cc2ccc(NC(=O)c3[nH]ncc3Nc3ncnc4c3CCC4)cc2)CC1 | 13.6% (inactive)

Test system: EKVX NSCLC
Assay: as above
Conditions: 10 µM unless noted

Compound | growth
CN(C)c1ccc(C2Nc3ccccc3-n3cccc32)cc1 (stereo not drawn) | 87.8% (inactive)
Nc1nc2c(c3ncccc13)C(c1cccc(Br)c1)Cc1ncccc1-2 (stereo not drawn) | 41% (inactive)
O=[N+]([O-])c1cccc(-c2nc3sccn3c2-c2ccnc(NCCCNS(=O)(=O)c3ccc(F)cc3)n2)c1 | 18.3% (inactive)
COc1ccc(-n2c(C)nc3c(c(C)nn3-c3ccccc3)c2=O)cc1 | 32% (inactive)
COc1ccc(-n2cc(-c3ccccc3)c3c(SCC(=O)N/N=C/c4ccc([N+](=O)[O-])cc4)ncnc32)cc1 | 97% (inactive)
Nc1c(C(=O)Nc2ccccc2)sc2nc3c(cc12)CN(CCc1ccccc1)CC3 | 88.3% (inactive)
CCOC(=O)c1c2ncccc2n2c(=O)n(-c3ccc(Cl)cc3)nnc12 | 68.7% (inactive)
CCN(CC)CCCC(C)Nc1ccnc2c(OC)cccc12 (stereo not drawn) | 112% (inactive)
OC(c1cccc(C(F)(F)F)c1)c1cnccc1NC1CCCCCC1 (stereo not drawn) | 57.3% (inactive)
NC(=S)N/N=C/c1cc(-c2cccc(N)c2)ccn1 | 37.8% (inactive)
COc1ccc(CCN2CCCn3c2nc2ccccc2c3=O)cc1 | 45.7% (inactive)
O=C(/C=C\c1cccc([N+](=O)[O-])c1)c1ccccc1 | 96.9% (inactive)
CCOC(=O)C(Cc1cc(I)c(O)c(I)c1)NC(=O)c1ccccc1 (stereo not drawn) | 101% (inactive)
COc1cc(C#N)cc(OC)c1OCCN(CCOc1c(OC)cc(C#N)cc1OC)S(=O)(=O)c1ccc(C)cc1 | 108% (inactive)
CN1CCN(Cc2ccc(NC(=O)c3cncc(C#Cc4cncc5nccnc45)c3)cc2C(F)(F)F)CC1 | 71.2% (inactive)
Nc1nc(-c2ccc(F)cc2)cc(-c2cnn(-c3ccccc3)n2)n1 | 99.7% (inactive)
CC(=O)C1=C(O)C=C2Oc3c(C(=O)/C=C/c4ccccc4)c(O)c(C)c(O)c3[C@]2(C)C1=O | 36.7% (inactive)
COc1ccc(C/C(C)=C(\c2ccc(OCCN3CCCCCC3)cc2)c2ccc(OC(=O)C3CCCCC3)cc2)cc1 | 83.5% (inactive)
O=[N+]([O-])c1cccc(-c2nc3sccn3c2-c2ccnc(NCCCNS(=O)(=O)c3ccc(Br)cc3)n2)c1 | 59.4% (inactive)
CCOC(=O)/C=C/C(=O)[C@H](CC(C)C)NC(=O)[C@H](Cc1ccccc1)NC(=O)OCc1ccccc1 | 100% (inactive)

Compound | growth
Cc1cc2cc3cc(C)c(N(C)C)cc3nc2cc1N(C)C | 34.6% (inactive)
C=C1CCC2C3(C)COC(C)(C)OC3CCC2(C)C1C/C=C1/C(=O)OCC1OC(C)=O (stereo not drawn) | 53.5% (inactive)
C=C1CC2(OC1=O)C(=O)N(CCCCCCCCCCCCN1C(=O)C3(CC(=C)C(=O)O3)c3ccccc31)c1ccccc12 (stereo not drawn) | 98% (inactive)
O=C1c2cccnc2C(=O)c2c1c(C(=O)OCCN1CCCCC1)c1ccccn21 | 4.44% (active)
COc1ccccc1N1CCN(CCn2c(=O)c3c(c4ccccc4n3C)n(C)c2=O)CC1 | 106% (inactive)
C/C(=C(/c1ccc(O)cc1)c1ccc(OCCN(C)C)cc1)c1ccccc1 | 83.6% (inactive)
CCOC(=O)c1c2c(n3ccc(NC(=O)CCN4CCOCC4)cc13)C(=O)c1ncccc1C2=O | 60.4% (inactive)
Cc1cc(=O)oc2cc(Oc3nc(-c4cccs4)cn4c(-c5cccs5)cnc34)ccc12 | 64% (inactive)
CC(C)[C@@H]1CC[C@]2(C(=O)NCCCCN=C(N)N)CC[C@]3(C)[C@H](CC[C@@H]4[C@@]5(C)CCC(=O)C(C)(C)[C@@H]5CC[C@]43C)[C@@H]12 | 81.5% (inactive)
Oc1cc(O)c2c(=S)cc(-c3ccc(Cl)cc3)oc2c1 | 70.2% (inactive)
COc1ccc(-c2cn3c(-c4ccc(OC)cc4)cnc3c(Oc3ccc4c(C)cc(=O)oc4c3)n2)cc1 | 50.2% (inactive)
CN1CCN(Cc2ccc(NC(=O)c3[nH]ncc3Nc3ccnc4ccsc34)cc2)CC1 | 41.1% (inactive)
Nc1nc2ccc(-c3nc4ccc5[nH]ncc5c4c4c3CCC4)cc2s1 | 19.4% (inactive)
Oc1ccc2c(=S)cc(-c3ccc(Br)cc3)oc2c1O | 87.9% (inactive)
Clc1cccc(Nc2nc(Nc3cnc4ccccc4c3)c3[nH]cnc3n2)c1 | 41.3% (inactive)
COc1ccc(-c2cc(NC(=O)Nc3ccc(O)cc3)no2)cc1 | 77.2% (inactive)
CC(=O)CC(C)(C)c1ccc(Cl)cc1 | 101% (inactive)
O=C1C2CC=CCC2C(=O)N1CNc1ccc(Cl)cc1 (stereo not drawn) | 88.6% (inactive)
CN1CCN(Cc2ccc(NC(=O)c3[nH]ncc3Nc3ncnc4c3CCC4)cc2)CC1 | 26% (inactive)
